In all, about 5,500 compounds went through this assay and about 2,000 (36%) were called active. Roughly 18% stayed inconclusive and do not appear here. Rule as the data show it: active = normalized growth mostly below about 0.91 (no sharp cut-off); inconclusive = no clear call, values can overlap the other calls; inactive = mostly above about 0.92. The list shows a part of the results.
Experiment: chemical genetic growth profiling, strain panel (AID 1159580);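 also: tested at 20 µM; growth read once vehicle control cultures reached saturation at 30 °C; 1 = growth at the plate median or of vehicle wells; lower values mean less growth of the strain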
Settings: growth OD

Measured: normalized growth

C[C@@H]1CC[C@@]2(OC1)O[C@H]1CC3C4CC[C@H]5C[C@@H](O)CC[C@]5(C)C4CC[C@]3(C)[C@H]1[C@@H]2C (stereo not given in full)
inactive: S. cerevisiae deletion strains, locus YJR066W, strain TOR1, active compounds read low 0.945 | S. cerevisiae deletion strains, locus YJR075W, strain HOC1, active compounds read low 0.981 | S. cerevisiae deletion strains, locus YKL009W, strain mrt4, active compounds read low 0.991 | S. cerevisiae deletion strains, locus YKL068W, active compounds read low 0.981 | S. cerevisiae deletion strains, locus YKL085W, strain MDH1 (second series), active compounds read low 0.977 | S. cerevisiae deletion strains, locus YKL085W, strain MDH1, active compounds read low 0.977 | S. cerevisiae deletion strains, locus YKL160W, strain elf1, active compounds read low 0.996 | S. cerevisiae deletion strains, locus YKR001C, strain vps1, active compounds read low 0.987 | S. cerevisiae deletion strains, locus YKR026C, strain gcn3, active compounds read low 0.984 | S. cerevisiae deletion strains, locus YKR091W, strain srl3, active compounds read low 0.986 | S. cerevisiae deletion strains, locus YLL001W, strain dnm1, active compounds read low 1 | S. cerevisiae deletion strains, locus YLL026W, active compounds read low 0.988 | S. cerevisiae deletion strains, locus YLL041C, strain sdh2, active compounds read low 1 | S. cerevisiae deletion strains, locus YLR027C, strain aat2, active compounds read low 0.988 | S. cerevisiae deletion strains, locus YLR039C, strain RIC1, active compounds read low 1.01 | S. cerevisiae deletion strains, locus YLR058C, strain SHM2, active compounds read low 0.991 | S. cerevisiae deletion strains, locus YLR102C, strain apc9, active compounds read low 0.977 | S. cerevisiae deletion strains, locus YLR113W, strain HOG1, active compounds read low 0.999 | S. cerevisiae deletion strains, locus YLR221C, strain rsa3, active compounds read low 1.02 | S. cerevisiae deletion strains, locus YLR258W, strain gsy2, active compounds read low 1 | S. cerevisiae deletion strains, locus YLR262C, strain YPT6 (second series), active compounds read low 1.02 | S. cerevisiae deletion strains, locus YLR268W, strain sec22, active compounds read low 1 | S. cerevisiae deletion strains, locus YLR320W, strain mms22, active compounds read low 0.99 | S. cerevisiae deletion strains, locus YLR342W, strain FKS1, active compounds read low 0.976 | S. cerevisiae deletion strains, locus YLR357W, strain rsc2, active compounds read low 0.973 | S. cerevisiae deletion strains, locus YLR370C, strain arc18, active compounds read low 0.997 | S. cerevisiae deletion strains, locus YLR371W, strain rom2, active compounds read low 0.979 | S. cerevisiae deletion strains, locus YLR384C, strain iki3, active compounds read low 0.993 | S. cerevisiae deletion strains, locus YLR418C, strain cdc73, active compounds read low 0.973 | S. cerevisiae deletion strains, locus YML016C, strain PPZ1, active compounds read low 1 | S. cerevisiae deletion strains, locus YML032C, strain rad52, active compounds read low 0.997 | S. cerevisiae deletion strains, locus YML120C, strain ndi1, active compounds read low 1.01 | S. cerevisiae deletion strains, locus YML124C, strain tub3, active compounds read low 0.983 | S. cerevisiae deletion strains, locus YMR058W, strain fet3, active compounds read low 0.996 | S. cerevisiae deletion strains, locus YMR078C, strain ctf18, active compounds read low 0.969 | S. cerevisiae deletion strains, locus YMR125W, strain sto1, active compounds read low 0.984 | S. cerevisiae deletion strains, locus YMR129W, active compounds read low 0.987 | S. cerevisiae deletion strains, locus YMR205C, strain PFK2, active compounds read low 1 | S. cerevisiae deletion strains, locus YMR223W, strain ubp8, active compounds read low 0.979 | S. cerevisiae deletion strains, locus YMR231W, strain pep5, active compounds read low 0.998 | S. cerevisiae deletion strains, locus YMR263W, strain SAP30, active compounds read low 0.976 | S. cerevisiae deletion strains, locus YMR307W, strain GAS1, active compounds read low 1.23 | S. cerevisiae deletion strains, locus YNL067W, strain RPL9B, active compounds read low 0.974 | S. cerevisiae deletion strains, locus YNL071W, strain lat1, active compounds read low 0.996 | S. cerevisiae deletion strains, locus YNL183C, strain NPR1, active compounds read low 0.975 | S. cerevisiae deletion strains, locus YNL209W, strain ssb2, active compounds read low 0.983 | S. cerevisiae deletion strains, locus YNL233W, strain BNI4, active compounds read low 0.99 | S. cerevisiae deletion strains, locus YNL248C, strain rpa49, active compounds read low 1 | S. cerevisiae deletion strains, locus YNL250W, strain rad50, active compounds read low 0.955 | S. cerevisiae deletion strains, locus YNL271C, strain bni1, active compounds read low 0.983 | S. cerevisiae deletion strains, locus YNL298W, strain CLA4, active compounds read low 0.972 | S. cerevisiae deletion strains, locus YNL307C, strain MCK1, active compounds read low 0.989 | S. cerevisiae deletion strains, locus YNL322C, strain KRE1 (second series), active compounds read low 0.987 | S. cerevisiae deletion strains, locus YNL322C, strain KRE1, active compounds read low 0.987 | S. cerevisiae deletion strains, locus YNR049C, strain mso1, active compounds read low 0.983 | S. cerevisiae deletion strains, locus YNR052C, strain pop2, active compounds read low 0.962 | S. cerevisiae deletion strains, locus YOL006C, strain TOP1, active compounds read low 1.14 | S. cerevisiae deletion strains, locus YOL012C, strain htz1 0.991 | S. cerevisiae deletion strains, locus YOL147C, strain pex11, active compounds read low 0.978 | S. cerevisiae deletion strains, locus YOR001W, strain rrp6, active compounds read low 0.999 | S. cerevisiae deletion strains, locus YOR061W, strain CKA2, active compounds read low 0.996 | S. cerevisiae deletion strains, locus YOR069W, strain VPS5, active compounds read low 0.983 | S. cerevisiae deletion strains, locus YOR070C, strain gyp1, active compounds read low 0.965 | S. cerevisiae deletion strains, locus YOR080W, strain dia2, active compounds read low 0.996 | S. cerevisiae deletion strains, locus YOR083W, strain WHI5, active compounds read low 0.992 | S. cerevisiae deletion strains, locus YOR106W, strain vam3, active compounds read low 0.983 | S. cerevisiae deletion strains, locus YOR136W, strain idh2, active compounds read low 0.992 | S. cerevisiae deletion strains, locus YOR144C, strain elg1, active compounds read low 0.988 | S. cerevisiae deletion strains, locus YOR184W, strain ser1, active compounds read low 1.03 | S. cerevisiae deletion strains, locus YOR231W, strain MKK1, active compounds read low 0.998 | S. cerevisiae deletion strains, locus YOR265W, strain rbl2, active compounds read low 0.995 | S. cerevisiae deletion strains, locus YOR270C, strain vph1, active compounds read low 1.03 | S. cerevisiae deletion strains, locus YOR290C, strain snf2, active compounds read low 1.01 | S. cerevisiae deletion strains, locus YOR316C, strain cot1, active compounds read low 0.962 | S. cerevisiae deletion strains, locus YPL051W, strain arl3, active compounds read low 0.997 | S. cerevisiae deletion strains, locus YPL078C, strain atp4, active compounds read low 1 | S. cerevisiae deletion strains, locus YPL106C, strain sse1, active compounds read low 0.972 | S. cerevisiae deletion strains, locus YPL240C, strain hsp82, active compounds read low 0.977 | S. cerevisiae deletion strains, locus YPL256C, strain CLN2, active compounds read low 0.999 | S. cerevisiae deletion strains, locus YPR119W, strain clb2, active compounds read low 0.979 | S. cerevisiae deletion strains, locus YPR141C, strain kar3, active compounds read low 0.951 | S. cerevisiae deletion strains, locus YPR163C, strain tif3, active compounds read low 0.959 | S. cerevisiae deletion strains, locus YPR167C, strain met16, active compounds read low 0.985 | S. cerevisiae deletion strains, strain wtn01, active compounds read low 1.01 | S. cerevisiae strains, strain wild type, active compounds read low 1.01

Source: PubChem BioAssay AID1159580 (chemical genetic matrix, 2015)
